As usually defined, the inhibition is the change of the read-out against control, counted positive when it falls.

The structures appear in SMILES notation. Out of some 2,300 compounds screened, about 1,100 (48%) were called active.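 The calls were made as follows: active = inhibition above the mean inhibition of all tested sample wells plus 3 SD (cut at about 10% in these data); inactive = the rest.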 So high a share suggests a set chosen from earlier hits. Only a sample is shown.

Chain of Luciferin 4-monooxygenase (Photinus pyralis) (P08659 whole entry, looked up): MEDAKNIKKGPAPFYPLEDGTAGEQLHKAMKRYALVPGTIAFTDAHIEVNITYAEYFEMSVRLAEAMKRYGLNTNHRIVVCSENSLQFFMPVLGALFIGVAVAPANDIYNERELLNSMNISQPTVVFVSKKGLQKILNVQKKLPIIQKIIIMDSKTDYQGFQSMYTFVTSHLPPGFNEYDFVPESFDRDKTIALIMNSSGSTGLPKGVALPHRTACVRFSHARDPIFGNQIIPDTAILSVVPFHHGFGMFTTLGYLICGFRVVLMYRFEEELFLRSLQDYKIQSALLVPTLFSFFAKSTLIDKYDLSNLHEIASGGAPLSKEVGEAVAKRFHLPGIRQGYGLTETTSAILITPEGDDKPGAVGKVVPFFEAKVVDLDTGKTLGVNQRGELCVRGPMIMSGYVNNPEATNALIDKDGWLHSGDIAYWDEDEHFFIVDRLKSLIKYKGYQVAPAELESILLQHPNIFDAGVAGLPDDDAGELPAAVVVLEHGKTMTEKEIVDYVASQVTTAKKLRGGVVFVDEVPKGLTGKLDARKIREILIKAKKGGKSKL

The assay has as its target Luciferin 4-monooxygenase (Photinus pyralis) (UniProt P08659). Briefly: firefly luciferase inhibitors, HSP90 counter-screen, confirmation, artefact control for HSP90 inhibitor project, biochemical, luminescence, triplicate (AID 1847).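 Also: 0% = DMSO with luciferase and 100% = wells lacking luciferase.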 The conditions noted are these: purified native firefly luciferase, at 5.9 µM, stronger effect = higher value.
Take `COc1cccc(-c2nc3ccc(N4CCN(C)CC4)cc3[nH]2)c1`: the inhibition is 38.9% (active).

Consider `O=c1c2ccccc2nc(/C=C/c2ccco2)n1-c1ccccc1O`, for which the inhibition is 4.47% (inactive).

The record behind these values is PubChem BioAssay AID1847 (The Scripps Research Institute Molecular Screening Center, 2009).
